Source: publication PMC5540273 (PLoS ONE, 2017)

Tested on: MAST1
Conditions: concentration: 1 μM,replicates: in singlicate; n = 1
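Note: KINOMEscan kinase panel screen.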

Structure (SMILES) | %Inh [%]
Cl.Nc1n[nH]c2cc(-c3ccccn3)ccc12 [GSK2189892] | 0
Cc1ccc(CC(=O)N2CCc3cc(-c4cn(C)c5ncnc(N)c45)ccc32)cc1 [GSK2634758] | 8
CN(c1ccc2c(c1)nc(NCc1ccc(F)cc1)n2C)c1ccnc(Nc2ccc(CS(C)(=O)=O)cc2)n1.Cl [GW813244] | 19
Cl.c1ccc(Oc2ccc(Nc3ccnc4cc(-c5ccc(CN6CCNCC6)o5)ccc34)cc2)nc1 [GW567142] | 0
CC(C)S(=O)(=O)N1CCN(Cc2ccc3c(c2)nc(NC(=O)c2ccsc2)n3C[C@H](O)c2ccccc2)CC1 [GW635815] | 0
Cc1nnc(-c2ccc3occ(-c4ccc(S(C)=O)cc4)c3n2)o1 (centres unmarked) | 0
OCCn1cc(-c2cnc3nnn(Cc4ccc5ncccc5c4)c3n2)cn1 | 0
CCn1c(-c2nonc2N)nc2cncc(CNC3CCNCC3)c21.Cl [SB-747651] | 21
NC(=O)c1ccc(-c2cc3ncnc(SCC(=O)O)c3s2)cc1 | 0
Cn1cc(-c2cccc3c(N)c(C(N)=O)nnc23)cn1 | 17
CCCC(=O)Nc1n[nH]c2ncccc12 [SB-601436] | 0
